This is an account of results in PubChem BioAssay AID1645838 (ICCB-Longwood Screening Facility, Harvard Medical School, 2021).

Molecules are shown by their SMILES. “And” between values parts separate entries of the source, which are not always exact repeats. Identical values can stand only once. The campaign covered roughly 2,000 compounds. About 100 (5%) were called active. Cut-off read from the data, not from the text of the source: active = z-score above about 2; inactive = the rest. The list comes from a sample in which actives are over-represented; it also holds similar structures and randomly drawn compounds. A structure can be active in one record and inactive in another.

This test in a line: supercomplex reporter luminescence per Hoechst cell count – Hoechst nuclei count (AID 1645838).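 For all read-outs here: control cybrid cells.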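 For z-score: higher means more mitochondrial supercomplex formation.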 To be noted: Cells, luminescence/Hoechst cell count ratio; for z-score: stronger effect = higher value; for cell count: measured here: cell number, Hoechst nuclei count.
Where [1] appears, read: library stock concentration (final well concentration not given) 46 uM.
[2] abbreviates: library stock concentration (final well concentration not given) 278 uM.
Where [3] appears, read: library stock concentration (final well concentration not given) 1.67 mM.
Where [4] appears, read: library stock concentration (final well concentration not given) 10 mM.
The mark [5] stands for this setting: library stock concentration (final well concentration not given) 80 uM.
Setting [6] is: library stock concentration (final well concentration not given) 400 uM.
Setting [7] is: library stock concentration (final well concentration not given) 2 mM.

In the case of `O=c1cc(N2CCOCC2)oc2c1ccc1ccccc12`, the z-score is, setting by setting: under setting [1], -0.263 (inactive); under setting [2], 0.075 (inactive); under setting [3], 0.0237 (inactive); under setting [4], -0.121 (inactive). Moreover, the cell count runs as follows: under setting [1], 6320; under setting [2], 6310; under setting [3], 6270; under setting [4], 6380.

Consider `O=c1cc(N2CCOCC2)oc2c(-c3cccc4c3sc3ccccc34)cccc12`, for which the z-score under setting [5] is -0.493 (inactive) and 0.0213 (inactive); the z-score under setting [6] was -0.14 (inactive) and 0.291 (inactive); the z-score under setting [7] was 1.89 (inactive) and 3.23 (active); the z-score under setting [4] is 0.374 (inactive) and 11.4 (active). Moreover, the cell count reads like this: under setting [5], 4940 and 6230; under setting [6], 4400 and 5530; under setting [7], 3070 and 3850; under setting [4], 4020 and 1970.

On to `O=c1cc(N2CCOCC2)oc2c(-c3ccccc3)cccc12`, for which the z-score was 0.00801 (inactive) and the cell count was 5270.

As for `C[C@@H](O)CCC[C@@H](O)/C=C/[C@@H]1[C@@H](CCCCCCC(=O)O)[C@@H](O)C[C@H]1O`, the z-score is -0.0165 (inactive) and the cell count turned out to be 5060.

Turning to `NC(=O)c1ccc2nc(-c3ccc(Oc4ccc(Cl)cc4)cc3)[nH]c2c1`, the z-score is, setting by setting: under setting [5], 0.235 (inactive); under setting [6], 0.636 (inactive); under setting [7], 0.25 (inactive); under setting [4], 2.04 (active). For the same compound, the cell count runs as follows: under setting [5], 4680; under setting [6], 4440; under setting [7], 4560; under setting [4], 3840.

Take `NC(=O)c1ccc(-c2nc(-c3ccc4c(c3)OCCO4)c(-c3ccccn3)[nH]2)cc1`: the z-score is 0.107 (inactive) and the cell count was 5540.

In the case of `NC(=O)c1ccc(-c2nc(-c3ccc4c(c3)OCO4)c(-c3ccccn3)[nH]2)cc1`, the z-score is -0.0341 (inactive) and the cell count was determined as 5380.

For the compound `CCCCCCCCCCCSCC(=O)O`, the z-score was -0.636 (inactive) and the cell count was determined as 5540.

Take `CCCCCC(=O)/C=C/C=O`: the z-score is 3.38 (active) and the cell count turned out to be 4570.

With `CCCCCCCCCCCCCCCC(=O)NC(C)C`, the z-score was -0.641 (inactive) and the cell count amounted to 5670.

As for `CCCCCC(O)/C=C/C=O` (centres undefined), the z-score is -0.635 (inactive) and the cell count is 5350.

Regarding `CCCCCC/C=C\CCCCCCCC(=O)OCC`, the z-score was -0.872 (inactive) and the cell count came to 5340.

For `Cc1ccc(C)c(-n2sc3cc(F)ccc3c2=O)c1`, the z-score under setting [1] is -0.174 (inactive), the z-score under setting [2] is -0.302 (inactive), the z-score under setting [3] is -1.02 (inactive) and the z-score under setting [4] is 1.44 (inactive). Further, the cell count under setting [1] is 7370, the cell count under setting [2] turned out to be 6230, the cell count under setting [3] amounted to 7150 and the cell count under setting [4] came to 2660.

As to `CS(=O)(=O)N1CCc2c(-c3cnc(N)nc3)nc(N3CCOCC3)nc21`, the outcome (library stock 10 mM) was “inactive; censored for cell count”. Further, the z-score under setting [5] was -0.156 (inactive), the z-score under setting [6] was 0.294 (inactive) and the z-score under setting [7] was 1.97 (active). Moreover, the cell count is, setting by setting: under setting [5], 5660; under setting [6], 4440; under setting [7], 2590.

With `CC1=C(C(=O)Nc2ccccc2C)C(c2cccc([N+](=O)[O-])c2)C2=C(CCCC2=O)N1` (centres undefined), the z-score under setting [5] is 0.502 (inactive), the z-score under setting [6] was 0.355 (inactive), the z-score under setting [7] was -0.0592 (inactive) and the z-score under setting [4] was 0.0886 (inactive). Also, the cell count is 4870 under setting [5], 4830 under setting [6], 4490 under setting [7] and 4680 under setting [4].

Consider `CCCCCCCCCCCCCCCCC/C=C\C(=O)O`, for which the z-score was 0.0429 (inactive) and the cell count worked out at 4620.

Turning to `CCCCCCCC/C=C\CCCCCCCC(=O)NCC`, the z-score was 0.358 (inactive) and the cell count is 5660.

For `CCCCCCCC(=O)OC[C@H](CO)OC(=O)CCCCCCC`, the z-score was -0.0675 (inactive) and the cell count was 5320.

On to `CCCCCc1ccc(C=CC(=O)Nc2ccccc2C(=O)O)cc1`, for which the z-score reads like this: under setting [1], 0.0102 (inactive); under setting [2], -0.157 (inactive); under setting [3], -0.383 (inactive); under setting [4], -0.45 (inactive). The cell count runs as follows: under setting [1], 6840; under setting [2], 6660; under setting [3], 6860; under setting [4], 6620.

As to `CC(C)[C@H](C(=O)Nc1ccc(C(=O)NO)cc1)c1ccccc1`, the outcome was “inactive; censored for cell count”.

For `CCCCN(Cc1ccc(C(=O)NO)cc1)C(=O)Nc1ccccc1`, the z-score runs as follows: under setting [5], -0.413 (inactive); under setting [6], -0.344 (inactive); under setting [7], 0.545 (inactive); under setting [4], 1.99 (active). In addition, the cell count turned out to be 5840 under setting [5], 5790 under setting [6], 4990 under setting [7] and 3280 under setting [4].

In the case of `CC(C)(C)CCN1C[C@@H]2C(CNC(=O)c3cc(Cl)cc(Cl)c3)[C@@H]2C1` (some centres undefined), the z-score was 0.249 (inactive) under setting [5], -0.0169 (inactive) under setting [6], -0.303 (inactive) under setting [7] and -0.298 (inactive) under setting [4]. The cell count by setting is: under setting [5], 4670; under setting [6], 5180; under setting [7], 5270; under setting [4], 4390.

In the case of `CCCCC[C@H](O)/C=C/[C@@H]1[C@H]2CC(CCCCC(=O)O)O[C@H]2C[C@H]1O` (some centres undefined), the z-score was -0.784 (inactive) and the cell count turned out to be 6080.

On to `O=C(NC(=O)c1c(F)cccc1Cl)NC1c2ccccc2-c2ccccc21`, for which the z-score under setting [1] was -0.18 (inactive), the z-score under setting [2] is -0.113 (inactive), the z-score under setting [3] is -0.216 (inactive) and the z-score under setting [4] is -0.278 (inactive). For the same compound, the cell count under setting [1] came out at 6490, the cell count under setting [2] stood at 6240, the cell count under setting [3] was 6190 and the cell count under setting [4] was 5520.

For the compound `CC(C=CC1=C(C)CCCC1(C)C)=CC=CC(C)=CC(=O)O`, the z-score was -0.113 (inactive) under setting [1], -0.063 (inactive) under setting [2], -0.22 (inactive) under setting [3] and 0.0473 (inactive) under setting [4]. The cell count came out at 5180 under setting [1], 5150 under setting [2], 5430 under setting [3] and 4870 under setting [4].

For the compound `O=C1NC(=O)C(=Cc2ccc3nccnc3c2)S1`, the z-score under setting [5] is -0.0169 (inactive) and -0.181 (inactive); the z-score under setting [6] was 0.573 (inactive) and -0.161 (inactive); the z-score under setting [7] was 1.47 (inactive) and -0.299 (inactive); the z-score under setting [4] was 2.46 (active) and -0.465 (inactive). Moreover, the cell count runs as follows: under setting [5], 4280 and 5470; under setting [6], 4140 and 5420; under setting [7], 3800 and 5820; under setting [4], 2300 and 3900.

As to `O=C1NC(=O)/C(=C/c2ccc3c(c2)OC(F)(F)O3)S1`, the z-score was 0.349 (inactive) and the cell count was 4670.
